# Source: PubChem BioAssay (several laboratories)
# MsrA inh: bovine MsrA inhibition. purified bovine MsrA, absorbance read-out. 360,000 tested, 0.75% active. inhibition, % at 15.5 µM;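 also: 0% = vehicle wells with enzyme and 100% = reference inhibitor wells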
# rCAG RNA binder: molecules binding r(CAG) RNA repeats | r(CAG) RNA repeat, TO-PRO-1 dye displacement fluorescence | inhibition, % at 3 µM | 370,000 tested, 1.3% active;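 active = inhibition above the plate cutoff, the mean of all test compounds on that plate plus 3 SD, cut at about 35% in these data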;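 also: 0% = DMSO alone and 100% = 100 µM mitoxantrone as full dye displacement; higher means more dye released from RNA so lower well fluorescence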
# MsrA act: bovine methionine sulfoxide reductase A activation. purified bovine MsrA, absorbance read-out. activation, % at 10.6 µM. 360,000 tested, 0.3% active. AID 602163; in the data active = activation above about 7.5%;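 also: 0% = vehicle and 100% = reference activator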
# NadD block: NadD (S. aureus) enzyme inhibition | purified NadD enzyme, colorimetric absorbance read-out | inhibition, % at 20 µM | 360,000 tested, 0.78% active; in the data active = inhibition above about 26%
# MsrA conf: confirmation of bovine MsrA inhibitors; 2,300 tested, 41% active; purified bovine MsrA, absorbance read-out; inhibition, % at 15.5 µM; shares compounds with MsrA inh;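 also: coupled to thioredoxin reductase with NADPH and selenocystamine and DMSO as substrate; 0% = vehicle only and 100% = full effect of reference inhibitor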
# * = called active by the depositor; x = no result shown. A selection: hits, their analogues and other compounds. The true share with any hit is near 2.7%. Rule as the data show it, unless noted: active = inhibition above about 4.5%; inactive = the rest.
SMILES,MsrA inh,rCAG RNA binder,MsrA act,NadD block,MsrA conf
CSc1nnc(NC(=O)c2ccc3c(c2)OCO3)s1,0,-2,-5,-21,x
CCCN(C(=O)CCc1ccc(OC)cc1)c1c(N)n(Cc2ccccc2)c(=O)[nH]c1=O,0,-3,-1,1,x
CC1=CC(=O)[C@@H](O)[C@@H](c2ccccc2Br)N1C,5.3*,0,-5,-1,4
COCCCNC(=S)N(CCCO)Cc1cc2cc3c(cc2[nH]c1=O)OCCO3,5.0*,-4,-2,-5,2
CN(CCCn1ccc(N)nc1=O)Cc1ccco1,-1,1,-2,5,x
CCc1nnc(NC(=O)c2ccc(S(=O)(=O)N3CCCC(C)C3)cc2)o1 (stereo unspecified),-1,11,-2,9,x
Cc1ccc(S(=O)(=O)Cn2nnnc2C(CC(C)C)N2CCN(C3CCCC3)CC2)cc1 (stereo unspecified),3,-3,-2,-1,x
CN(CC(=O)Nc1ccc(F)cc1)C(=O)c1ccc(-c2ccc(F)cc2)o1,0,1,0,-2,x
Cc1noc(C)c1NC(=O)N(C)C[C@@H]1Oc2ccc(NS(=O)(=O)c3c(C)noc3C)cc2C(=O)N([C@H](C)CO)C[C@H]1C,0,2,-13,-2,x
O=c1oc2ccccc2cc1-c1nc2ccccc2o1,5.2*,4,-18,-5,4
CCOc1ccc(C(=O)N/N=C/c2ccc(SC)cc2)cc1,1,2,-4,2,x
Cc1ccc(Sc2ccc([N+](=O)[O-])cc2[N+](=O)[O-])nc1,4.8*,2,-2,-5,3
Cc1ccc2nc(-c3ccc(NC(=O)CN4C(=O)NC(C)(c5ccc(OC(F)F)cc5)C4=O)cc3)sc2c1 (stereo unspecified),4.7*,25,-6,24,3
CCn1cc(/C=C(\NC(=O)c2ccccc2OC)C(=O)NCCN2CCOCC2)c2ccccc21,4.7*,5,-7,-4,3
COc1ccc(OC)c(NC(=O)C(=O)N/N=C/c2ccccc2[N+](=O)[O-])c1,0,0,-3,4,x
Fc1ccc(N2CCN(c3cnc4ccccc4n3)CC2)cc1,0,0,-3,-4,x
COC(=O)[C@]12C[C@H](CC(=O)NCc3cccc4ccccc34)C(=O)N(CCC3=CCCCC3)C1=C[C@H](C(C)C)O[C@@H]2C1CC1,x,7,x,x,x
O=S1(=O)N=C(N/N=C/c2cccs2)c2ccccc21,5.8*,2,-2,6,4.8*
CC1CN(C(=O)/C=C/c2ccc3c(c2)OCO3)CC(C)O1 (stereo unspecified),6.0*,-4,-13,-1,1
O=C(N=Nc1c(O)[nH]c2ccccc12)c1ccco1,6.8*,6,-9,-6,5.0*
O=[N+]([O-])c1ccc(S(=O)(=O)Nc2nc3ccccc3nc2Nc2ccccc2)cc1,0,8,-2,21,x
NC1=NC(=O)/C(=C/c2ccsc2)S1,5.7*,1,-6,-2,4
C=Cc1ccc(CC2(C)C(=O)Nc3ccc(-c4cccnc4)cc32)cc1 (stereo unspecified),13*,1,-3,-3,6.3*
Cn1c(/C=N/NC(=O)c2ccccc2Br)nc2ccccc21,5.3*,-4,-2,0,3
CC(NS(=O)(=O)c1ccc(NC(=O)N2CCCCC2)cc1)c1ccccc1 (stereo unspecified),0,-2,-2,-3,x
SMILES,MsrA inh,rCAG RNA binder,MsrA act,NadD block,MsrA conf
COc1ccc(/C=C(/C#N)C(=O)Nc2ccc(C)cc2C)cc1C(=O)O,7.0*,1,-3,1,6.1*
COc1cccc(/C(C)=N/Nc2ccc(S(=O)(=O)N3CCCCC3)cn2)c1,4.8*,3,-7,-4,3
CCC(=O)/C=C1\Sc2ccc(OC)cc2N1CCO,4,-4,-1,2,x
CCOC(=O)N1CCC(Nc2c(-c3ccc(C)cc3)c(=O)c2=O)CC1,4.9*,-5,-4,-3,3
Cc1ccc(S(=O)(=O)N/N=C/c2cc(Br)ccc2O)cc1,4.9*,28,-7,-6,0
COc1ccc(/C=N/NC(=O)c2[nH]c(C)c(C(=O)N/N=C/c3ccc(OC)cc3)c2C)cc1,4.9*,4,-4,17,5.5*
CCOC(=O)c1c(NC(=S)NNS(=O)(=O)c2ccc(Br)cc2)sc2c1CCCCC2,-1,11,-9,22,x
Cc1ccc(/C=C/c2nnc(-c3cccs3)o2)cc1,1,4,-14,1,x
Cc1ccc(/C=C/C(=O)OCC(=O)NC(C)c2ccccc2)o1 (stereo unspecified),6.5*,3,-3,3,3
COc1cccc2cc(-c3cc(=O)oc4ccc(O)cc34)oc12,17*,31,0,-3,13*
OC(CNCC1CCCO1)Cn1c2ccc(Cl)cc2c2cc(Cl)ccc21 (stereo unspecified),-1,6,0,7,x
COc1cc(-c2nc3ccccn3c2/N=C/c2cc(OC)c(O)cc2Cl)ccc1O,4.7*,0,-5,16,3
CC1CC(C)CN(C(=O)C(C)N(C)CC(=O)Nc2ccc(Cl)cc2)C1 (stereo unspecified),-1,-8,-1,-2,x
COc1ccccc1CNC(=O)C[C@@H]1C[C@H]2c3cc(N(C)C)ccc3O[C@H]2[C@H](CO)O1,1,5,1,6,x
Cc1nc2ccccn2c(=O)c1NC(=O)c1ccco1,4.8*,0,-1,1,2
O=C(O)CC1S/C(=N\N=C2\C(=O)Nc3ccccc32)N(c2ccc(O)cc2)C1=O (stereo unspecified),5.9*,8,-2,0,4
Cn1c(C(=O)O)cc2c(=O)n3ccccc3nc21,5.3*,0,-8,2,2
CCCCn1c(=O)c2ccccc2n2c(=S)[nH]nc12,1,1,4,1,x
O=C1/C(=C/c2ccc(C(=O)O)cc2)CCC/C1=C\c1ccc(C(=O)O)cc1,8.8*,8,-5,1,6.6*
O=C(Nc1cccc(Cl)c1)c1ccc2c(c1)SC1=NS(=O)(=O)CCN12,-2,6,-3,-1,x
Cc1ccc(S(=O)(=O)N(Cc2ccc(Cl)cc2)c2ccccc2C(=O)O)cc1,-1,30,-7,-8,x
Cc1ccccc1-n1nc2c(c1NC(=O)c1ccco1)CS(=O)(=O)C2,-1,7,-6,2,x
Cc1cc(=O)[nH]c2c(C)cc(S(=O)(=O)Nc3ccc(O)cc3)cc12,9.2*,3,-2,-2,4.7*
O=C(Nc1cccc(C(F)(F)F)c1)Nc1nnc([C@H]2C[C@H](O)[C@@H](CO)O2)s1,0,19,-2,-1,x
COc1cc(/C=N/NC(=O)/C(=C\c2ccc3c(c2)OCO3)NC(=O)c2ccccc2)ccc1O,8.7*,21,-7,20,4.9*
SMILES,MsrA inh,rCAG RNA binder,MsrA act,NadD block,MsrA conf
COC(=O)CCC(C(=O)CN1C(=O)c2ccccc2C1=O)N1C(=O)c2ccccc2C1=O (stereo unspecified),-1,3,-1,-6,x
Cc1ccc(Cl)cc1N1CCN(C(=O)C2CCCN(S(=O)(=O)c3cnc[nH]3)C2)CC1 (stereo unspecified),-1,2,-3,-3,x
O=Cc1cn(-c2ccccc2)nc1-c1ccc(F)cc1,12*,-1,-2,-4,8.3*
CCN1C(C(=O)Nc2cc(C)on2)=C(O)c2ccccc2S1(=O)=O,5.1*,2,-5,-6,2
O=C(NCCN1CCOCC1)c1ccc(=O)oc1,5.4*,0,-6,-3,4
Oc1ccc(C(=Nc2ccccc2)c2ccccc2)c(O)c1,5.3*,1,-5,-5,1
CCOC(=O)C(=O)C1=CN(Cc2ccccc2)C=C(C#N)C1,1,2,2,6,x
CCNC(=O)C1(C)CCCN(Cc2ccc(Oc3ccccc3)cc2)C1 (stereo unspecified),-2,2,-2,-7,x
Cc1ccc(S(=O)(=O)C[C@@H]2OC3CCCCC3N2S(=O)(=O)c2ccc(C)cc2)cc1 (stereo partly specified),1,1,x,x,x
CCN(C(=O)CSc1nnc(C)n1-c1ccc(C)cc1)c1c(N)n(Cc2ccccc2)c(=O)[nH]c1=O,1,1,-1,1,x
